Source: PubChem BioAssay
Cruzain Triton: qHTS Assay for Promiscuous and Specific Inhibitors of Cruzain (with detergent); 0.43% of 200,000 active; Cruzipain (Trypanosoma cruzi), P25779; purified cruzain, Z-FR-AMC fluorescence, 0.01% Triton; Potency, µM, for inactives: max response, negative = inhibition, actives largely listed as inhibitors; AID 1478, 2009;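 further: plate controls were neutral wells for no effect and buffer without enzyme for full effect; nearly all actives have a fitted effect of over 40% in size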
Target sequence (P25779 123-467 limits assumed): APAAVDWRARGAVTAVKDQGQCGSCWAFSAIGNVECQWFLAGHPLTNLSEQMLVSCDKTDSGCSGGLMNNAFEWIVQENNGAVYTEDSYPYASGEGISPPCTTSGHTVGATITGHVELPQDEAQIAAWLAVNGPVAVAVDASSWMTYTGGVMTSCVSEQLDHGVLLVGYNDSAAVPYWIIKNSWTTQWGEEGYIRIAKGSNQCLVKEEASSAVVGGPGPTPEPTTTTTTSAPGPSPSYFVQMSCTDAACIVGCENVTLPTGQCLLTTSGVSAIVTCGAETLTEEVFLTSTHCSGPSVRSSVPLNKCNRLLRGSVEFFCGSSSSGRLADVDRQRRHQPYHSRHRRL
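Cysteine protease activity tested under reducing, mildly acidic conditions (100 mM sodium acetate pH 5.5, 5 mM DTT) plus 0.01% Triton X-100. Cruzain 1.5 nM; substrate Z-FR-AMC 2 uM; 15 min compound preincubation at room temperature.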
Cruzain noTriton: qHTS Assay for Promiscuous and Specific Inhibitors of Cruzain (without detergent); 2.3% of 200,000 active; Cruzipain (Trypanosoma cruzi), P25779; purified cruzain, Z-FR-AMC fluorescence, no detergent; Potency, µM, inactives show max response, negative = inhibition, hits mostly inhibitors;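 further: plate controls were enzyme without inhibitor for no effect and buffer without enzyme for full effect; nearly all actives have a fitted effect of over 40% in size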
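Detergent-free condition (0.00005% Triton X-100) in acetate buffer pH 5.5 with DTT. 1.5 nM enzyme and compound were pre-mixed 15 min, then 2 uM Z-FR-AMC substrate added; reaction progress from fluorescence change between first and third reads (60 s).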
Numbers without * were called inactive; ? = inconclusive. Hits are enriched below; roughly 2.6% of the tested compounds scored in any of these assays. The call rests on the fitted dose curve; in most records, active means well fitted curve in the direction sought with a large enough effect; inconclusive means small, poorly fitted or top-dose-only effect, or another doubt; inactive means no such curve, though single readings can be large; an effect the other way counts as inactive or inconclusive. Potency means the concentration at half of the fitted maximal effect.

SMILES	Cruzain Triton	Cruzain noTriton
O=C1c2ccccc2[C@@H]([C@@H]2c3ccccc3C(=O)c3cc(Br)ccc32)c2ccc(Br)cc21	-5%	-4%
O=Nc1ccc(Nc2ccccc2)cc1	7.1µM*	7.9µM*
Cc1ccc2cc(C#N)c(SCC(=O)NNC(=O)Cc3ccccc3)nc2c1	-3%	10µM*
COc1ccccc1/C=C(/CC(=O)NCc1ccccc1)c1nc2ccccc2s1	-4%	?
Cc1cc(C(=O)Cn2nnc(-c3ccc(Cl)cc3)n2)c(C)n1-c1ccccc1	-3%	?
O=S(=O)(c1ccccc1)N1CCC2(CCCN(c3ccccc3)C2)CC1	0%	2%
CC(=O)NC(Cc1c[nH]c2ccccc12)C(=O)OCC(=O)Nc1cc(C)on1 (stereo not given)	-2%	-1%
COc1ccc(NC(=O)c2cc(-c3ccccc3F)no2)cc1	0%	13%
Cc1ccc2c(c1)cc1c(=O)n(CC(=O)N3CCCCC3)nc(C)n12	1%	1%
CCOC(=O)C1CCCN(S(=O)(=O)c2ccc(N3CCCCS3(=O)=O)cc2)C1 (stereo not given)	0%	4%
COc1cc2c(cc1NC(=O)C(C)Sc1nc3ccccc3n1C)oc1ccccc12 (stereo not given)	1%	25µM*
CCOC(=O)N1CCc2c(sc3c2c(=O)n(Cc2ccccc2)c(=O)n3CC(=O)Nc2cccc(CC)c2)C1	-1%	-17%
COc1cc(Nc2ncc3c(n2)CCN(Cc2ccc(OC(C)C)c(OC)c2)C3)cc(OC)c1	-6%	-1%
CC(C)OCCCNc1ncnc2c1[nH]c1ccccc12	?	16µM*
O=C(c1cnc(N2CCCCC2)c2ccccc12)N1CCN(c2ccccc2F)CC1	-12%	-2%
COc1ccc2cc(C#N)c(SCC(=O)NNC(=O)Cc3ccccc3)nc2c1	4%	13µM*
O=S(=O)(N/N=C1\CC(c2ccccc2)Oc2ccccc21)c1ccccc1 (stereo not given)	-1%	-23%
COC(=O)c1ccc(NC(=O)CSc2nnc(COc3ccc4c(c3)CCCC4)o2)cc1	5%	10µM*
COc1cc(/C=C2\SC(=S)N(Nc3ncc(C(F)(F)F)cc3Cl)C2=O)ccc1O	-9%	?
O=C(COC(=O)c1cccc(S(=O)(=O)N2CCc3ccccc32)c1)Nc1ncc(Cl)cc1Cl	-4%	?
O=S(=O)(c1ccccc1)N1CCC[C@@]2(CCN(c3cccc(-c4ccccc4)c3)C2)C1	1%	4µM*
Cc1ccc(N2CC(C(=O)Nc3nnc(SCC(=O)Nc4cc(C)on4)s3)CC2=O)cc1 (stereo not given)	0%	7.9µM*
Oc1c(C=C2N=c3ccccc3=N2)sc(=S)n1-c1ccccc1	-3%	10µM*
Cc1ccc(Cl)cc1N1CCN(C(=O)CCC(=O)Nc2ccc3nc(N4CCC(C)CC4)cc(C)c3c2)CC1	-2%	9%
Cc1cc2nn(-c3ccc(F)cc3)nc2cc1NC(=O)c1cccc([N+](=O)[O-])c1C	0%	0%
SMILES	Cruzain Triton	Cruzain noTriton
Cc1cccc(CNc2ncncc2-c2ccccc2C)c1	2%	3%
O=[N+]([O-])c1cc(S(=O)(=O)N2CCCC2)ccc1N/N=C/c1cccnc1	-2%	7%
Cc1ccc(Cc2nnc3n(-c4ccccc4)nc(C(=O)c4ccccc4)n3c2=O)cc1	-4%	25µM*
CC(C)C(=O)c1cc2c(cc1NC(=O)Nc1cccc3ccccc13)OCCO2	-2%	25%
CC(C)CCNC(=O)c1cc(-c2ccc(Br)s2)nc2ccccc12	-2%	3.2µM*
NC(=S)N/N=C/c1ccc(-c2cc(Cl)cc(Cl)c2)o1	4.5µM*	10µM*
COc1cccc(O)c1O	3%	-11%
CC(NC(=O)Cn1c(=O)oc2cc(S(=O)(=O)N3CCCC3)ccc21)c1ccccc1 (stereo not given)	1%	?
O=C(N/N=C/c1cccc([N+](=O)[O-])c1)c1cc(-c2ccc3c4c(cccc24)CC3)n[nH]1	-5%	7.9µM*
Cc1cc(-c2ccccc2)c(C#N)c(SCC(N)=O)n1	0%	-5%
CCOc1ccccc1N(C)C(=O)Cn1cnc2onc(-c3ccc(F)cc3)c2c1=O	0%	-4%
Brc1cccc(-c2cnn3c(-c4ccccc4)cc(-c4ccccc4)nc23)c1	-1%	?
Cc1ccc(CNC(=O)C2COc3ccccc3C2)cc1 (stereo not given)	1%	1%
O=C(NCCO)c1ccc(-c2nnc(Nc3ccc(OC(F)(F)Cl)cc3)c3ccccc23)cc1	-7%	?
CCC1(c2ccc(F)cc2)NC(=O)N(CC(=O)Nc2ccc(-c3nc4ccc(C)cc4s3)cc2)C1=O (stereo not given)	-11%	13µM*
CCc1c(C)sc(NC(=O)c2cc(-c3ccc(O)cc3)on2)c1C#N	-1%	7.9µM*
N=C1C(c2nc(-c3ccc(F)cc3)cs2)=C(O)CN1CCCN1CCOCC1	-6%	0%
CCOc1ccccc1-n1nnnc1SCC(=O)Nc1cc(C)on1	3%	1%
COC(=O)c1cc2c(=O)n3ccccc3nc2n(C)c1=N	11µM*	?
CCCc1cnc2c(c1SCC(=O)Nc1ccc(C)c(Cl)c1)c(=O)n(C)c(=O)n2C	0%	0%
COC(=O)N/N=C/c1ccc(-c2cc(Cl)cc(Cl)c2)o1	-8%	-12%
CCCCCn1c(=NC(C)=O)c(C#N)cc2c(=O)n3ccccc3nc21	9%	11%
Cc1cccc(N=C2NN=C(c3ccc4c(c3)OCCO4)CS2)c1	-7%	16µM*
CCC(=O)Nc1ccc(NC(=S)NC(=O)c2cc3ccccc3o2)cc1	-3%	-27%
O=C(COc1cccc(F)c1)N[C@@H](Cc1ccccc1)c1nc2ccccc2[nH]1	13µM*	-1%
SMILES	Cruzain Triton	Cruzain noTriton
COC(=O)c1c(NC(=O)COC(=O)CCS(=O)(=O)c2ccc(C)cc2)sc(C)c1C	-7%	9%
O=C(/C=C/c1ccc(Br)cc1)c1ccc(NC(=O)c2ccco2)cc1	-6%	-12%
O=C(Nc1ccc(NC(=O)c2cc3ccccc3o2)cc1)c1ccccc1	-1%	3.2µM*
Cc1cccc(C(=O)Nc2cc(-c3ccccc3F)nn2-c2ccccc2)c1	-1%	-8%
Cc1ccc(C)c(OCCn2c(-c3ccc(Cl)cc3)nc3ccccc3c2=O)c1C	1%	16%
CCOC(=O)c1c(NC(=S)Nc2cc([N+](=O)[O-])ccc2OC)sc2c1CCCCC2	-6%	13µM*
CC1CN(C(=O)N2CCC(C(=O)NC3CCCCCC3)CC2)c2ccccc2O1 (stereo not given)	-3%	7.9µM*
COc1cccc(-n2c(SCC(=O)Nc3nnc(C)s3)nc3c([nH]c4ccccc43)c2=O)c1	-3%	?
CCOC(=O)c1c(NC(=O)C2c3ccccc3Oc3ccccc32)sc(C)c1C	-4%	?
Cc1cccc(/C=C2\CS/C(=C\c3cccc(C)c3)C2=O)c1	-2%	25µM*
Cc1cc(C)c2c(-c3ccc(-c4ccc(C(F)(F)F)cc4)cc3)cc(=O)oc2c1	5%	25µM*
c1ccc(-c2ccc(N3CC4(CCNCC4)C3)cc2)cc1	1%	?
O=C1CSC(c2cn(-c3ccccc3)nc2-c2cc3ccccc3oc2=O)N1Cc1ccco1 (stereo not given)	28µM*	?
O=C1/C(=C/c2cccc(F)c2)CSc2sccc21	-2%	-2%
c1cn2cc(CSC3CCCCC3)nc2s1	-1%	-4%
COC(=O)C1=C(C)OC(N)=C(C#N)C1c1c(C)nn(-c2ccccc2)c1Cl (stereo not given)	-2%	-12%
